20 molecules from PubChem BioAssay can be followed below.

Unmarked numbers belong to inactive results. For some of these results: Entries with a potency or affinity are not part of this list. The source made the active and inactive calls. Unless noted, how the calls were made is not given here.

Experiment [1] is described as follows: antimalarial activity against Dd2 strain (AID 2302;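 active means growth inhibition above 50% at the single 2 µM test dose, taken to imply half-maximal potency below 2 µM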;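 further: 0% = DMSO untreated growth and 100% = chloroquine plus artemisinin killed control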). To be noted: P. falciparum Dd2 in RBCs, LDH growth readout, 72 h; at 2 µM; stronger effect = higher value.
A short description of experiment [2]: HepG2 cytotoxicity, primary screen, cytotoxicity control for P. falciparum antimalarial project, cell-based, ATP luminescence (AID 2303;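 active means inhibition above 50%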;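 further: 0% = DMSO wells and 100% = digitonin-killed cells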). The following applies: HepG2 viability, 24-48 h, at 10 µM, stronger effect = higher value.
Experiment [3] concerns the target L-lactate dehydrogenase (Plasmodium falciparum (isolate CDC / Honduras)) (UniProt Q27743). Kind of experiment: PfLDH activity inhibition – cell lysate, 3D7 strain, counter-screen for P. falciparum growth inhibition project (AID 2304).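 Further: 0% = vehicle and 100% = reference inhibitor.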 The following applies: P. falciparum 3D7 crude extract, LDH APAD/NBT absorbance; at 2 µM; stronger effect = higher value.
A short description of experiment [4]: inhibition of 3D7 malaria parasite growth – strain 3D7 (AID 2306).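 Further: 0% = DMSO wells and 100% = chloroquine plus artemisinin control wells.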 To be noted: P. falciparum 3D7 erythrocytic growth, LDH absorbance, 72 h; at 2 µM; stronger effect = higher value.
In experiment [5] the target is Calcium-dependent protein kinase 1 (Plasmodium falciparum (isolate 3D7)) (UniProt P62344). Kind of experiment: PfCDPK1 kinase inhibitors, biochemical, TCAMS library (AID 1159585; cut-off not given, nearly all actives have IC50 up to about 0.98 µM;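 further: inhibitors leave more ATP so luminescence rises with inhibition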). To be noted: recombinant PfCDPK1, Kinase-Glo ATP depletion luminescence.
Experiment [6] concerns the target Plasmodium falciparum protein kinase 6 (PK6, PF3D7_1337100) (UniProt Q8IDW1). Kind of experiment: PfPK6 kinase inhibitors, biochemical, TCAMS library (AID 1159586). To be noted: recombinant PfPK6, Kinase-Glo ATP depletion luminescence.
Experiment [7] addresses Protein kinase 7 (PK7), Plasmodium falciparum 3D7 (PF3D7_0213400) (UniProt Q7YTF7). Description: inhibition of Plasmodium PK7 catalytic activity – biochemical, TCAMS antimalarial set, Kinase-Glo luminescence (AID 1159587). To be noted: recombinant PfPK7, Kinase-Glo ATP depletion luminescence.
For experiment [8], the target named is Calcium-dependent protein kinase 4 (Plasmodium falciparum (isolate 3D7)) (UniProt Q8IBS5). Description: PfCDPK4 kinase inhibitors, biochemical, TCAMS library (AID 1159588; cut-off not given, nearly all actives have IC50 up to about 0.91 µM). To be noted: recombinant PfCDPK4, Kinase-Glo ATP depletion luminescence.
Sequence of Calcium-dependent protein kinase 4 (Plasmodium falciparum (isolate 3D7)) (Q8IBS5 whole entry, looked up): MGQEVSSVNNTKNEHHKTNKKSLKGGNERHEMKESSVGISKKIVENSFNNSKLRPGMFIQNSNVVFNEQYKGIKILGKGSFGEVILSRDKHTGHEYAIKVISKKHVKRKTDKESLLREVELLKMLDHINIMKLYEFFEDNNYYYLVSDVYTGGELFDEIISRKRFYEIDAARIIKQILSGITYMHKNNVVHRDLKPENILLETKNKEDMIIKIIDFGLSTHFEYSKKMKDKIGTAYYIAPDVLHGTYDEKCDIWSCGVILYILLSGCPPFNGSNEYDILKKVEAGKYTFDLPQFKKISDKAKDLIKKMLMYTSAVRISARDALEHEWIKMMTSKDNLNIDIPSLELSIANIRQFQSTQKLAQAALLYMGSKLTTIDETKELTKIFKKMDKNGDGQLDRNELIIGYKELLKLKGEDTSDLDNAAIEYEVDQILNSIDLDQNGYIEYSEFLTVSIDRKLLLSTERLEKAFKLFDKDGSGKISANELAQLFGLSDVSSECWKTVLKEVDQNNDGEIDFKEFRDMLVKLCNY

Sequence of Plasmodium falciparum protein kinase 6 (PK6, PF3D7_1337100) (Q8IDW1 1-305): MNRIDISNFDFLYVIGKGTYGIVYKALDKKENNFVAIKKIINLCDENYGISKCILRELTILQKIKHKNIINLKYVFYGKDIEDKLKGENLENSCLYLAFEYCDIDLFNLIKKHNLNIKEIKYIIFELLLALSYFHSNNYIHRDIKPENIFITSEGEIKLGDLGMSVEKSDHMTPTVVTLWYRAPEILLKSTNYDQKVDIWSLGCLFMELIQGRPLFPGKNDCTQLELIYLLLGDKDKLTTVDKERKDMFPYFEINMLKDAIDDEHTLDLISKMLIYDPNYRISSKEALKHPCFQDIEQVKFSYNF
Sequence of Protein kinase 7 (PK7), Plasmodium falciparum 3D7 (PF3D7_0213400) (Q7YTF7 1-343): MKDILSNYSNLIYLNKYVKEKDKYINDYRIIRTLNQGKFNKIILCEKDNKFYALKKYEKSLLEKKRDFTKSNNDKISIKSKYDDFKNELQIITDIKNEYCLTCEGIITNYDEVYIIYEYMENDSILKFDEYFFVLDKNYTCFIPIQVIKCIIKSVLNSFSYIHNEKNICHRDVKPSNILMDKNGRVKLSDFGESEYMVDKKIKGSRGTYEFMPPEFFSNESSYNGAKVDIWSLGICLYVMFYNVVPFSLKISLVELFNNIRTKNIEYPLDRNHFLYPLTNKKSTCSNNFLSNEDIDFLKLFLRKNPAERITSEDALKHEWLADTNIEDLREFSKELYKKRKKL
Sequence of L-lactate dehydrogenase (Plasmodium falciparum (isolate CDC / Honduras)) (Q27743 whole entry, looked up): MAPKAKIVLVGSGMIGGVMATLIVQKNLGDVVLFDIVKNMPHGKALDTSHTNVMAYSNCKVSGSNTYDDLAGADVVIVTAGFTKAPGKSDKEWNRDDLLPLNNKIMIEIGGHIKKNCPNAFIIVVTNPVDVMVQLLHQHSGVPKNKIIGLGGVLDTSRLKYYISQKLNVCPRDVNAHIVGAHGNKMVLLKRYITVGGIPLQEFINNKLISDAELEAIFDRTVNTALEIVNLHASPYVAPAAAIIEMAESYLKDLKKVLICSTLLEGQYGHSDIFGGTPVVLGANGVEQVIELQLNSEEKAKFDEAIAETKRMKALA
Sequence of Calcium-dependent protein kinase 1 (Plasmodium falciparum (isolate 3D7)) (P62344 whole entry, looked up): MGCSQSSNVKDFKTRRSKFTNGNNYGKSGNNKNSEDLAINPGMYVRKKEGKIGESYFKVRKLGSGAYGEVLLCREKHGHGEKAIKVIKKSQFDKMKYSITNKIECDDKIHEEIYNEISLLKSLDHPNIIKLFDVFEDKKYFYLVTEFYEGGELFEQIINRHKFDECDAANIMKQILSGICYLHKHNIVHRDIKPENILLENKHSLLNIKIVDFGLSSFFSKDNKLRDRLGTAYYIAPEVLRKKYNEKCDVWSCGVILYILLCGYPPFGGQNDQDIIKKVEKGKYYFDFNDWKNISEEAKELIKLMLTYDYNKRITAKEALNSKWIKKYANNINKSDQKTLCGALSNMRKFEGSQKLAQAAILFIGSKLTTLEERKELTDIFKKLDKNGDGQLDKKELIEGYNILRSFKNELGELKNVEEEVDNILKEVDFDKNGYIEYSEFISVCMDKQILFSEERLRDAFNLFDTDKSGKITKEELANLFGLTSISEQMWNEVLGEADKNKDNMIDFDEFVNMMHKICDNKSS

For `CN(C)c1cccc2c1nc(-c1ccc3c(c1)CCO3)n2CCNCc1ccccc1`, the growth inhibition is 85% (active) in experiment [1] and 99% (active) in experiment [4]. Besides, the inhibition is 6% in experiment [2] and 0% in experiment [3]. For the same molecule, the result in experiment [5], in experiment [6], in experiment [7] and in experiment [8] was inactive.
Turning to `CCOc1ccccc1CCNC(C)Cc1ccc(C(=O)Nc2ccc(CC(C)NCCc3cccc(Cl)c3)cc2)cc1` (stereo not given), the growth inhibition was 59% (active) in experiment [1] and 97% (active) in experiment [4]. Moreover, the inhibition in experiment [2] was 100% (active); in experiment [3], -3%. In addition, the result in experiment [5], in experiment [6], in experiment [7] and in experiment [8] was inactive.
On to `FC(F)(F)c1ccc2c(NCCc3ccccc3)ccnc2c1`, for which the growth inhibition was 9% in experiment [1] and 87% (active) in experiment [4]. In addition, the inhibition in experiment [2] is 14%; in experiment [3], 0%. The result in experiment [5], in experiment [6], in experiment [7] and in experiment [8] was inactive.
With `CC(C)=C(C(=O)OCc1ccccc1)N1C(=O)[C@@H](NC(c2ccccc2)(c2ccccc2)c2ccccc2)[C@H]1[S@@](=O)CC(=O)OC(C)(C)C`, the growth inhibition in experiment [1] is 78% (active); in experiment [4] it was 92% (active). In addition, the inhibition is -2% in experiment [2] and -4% in experiment [3]. The result in experiment [5], in experiment [6], in experiment [7] and in experiment [8] was inactive.
In the case of `Nc1cc(-c2ccc(-c3cccs3)s2)nc2ccccc12`, the growth inhibition is 50% (active) in experiment [1] and 100% (active) in experiment [4]. For the same molecule, the inhibition in experiment [2] was 32%; in experiment [3] it was 5%. Moreover, the outcome in experiment [5], in experiment [6], in experiment [7] and in experiment [8] was inactive.
Regarding `COc1cccc(CN2CCCN(Cc3cccc(NC(=O)c4cc5ccccc5s4)c3)CC2)c1`, the growth inhibition in experiment [1] is 16%; in experiment [4], 89% (active). In addition, the figures for the inhibition in experiment [2] and in experiment [3] were 17% and -9%, respectively. Further, the result in experiment [5], in experiment [6], in experiment [7] and in experiment [8] was inactive.
For `Oc1ccc(-c2nc3c4cc(I)ccc4c4ccc(I)cc4c3[nH]2)cc1`, the growth inhibition was 51% (active) in experiment [1] and 98% (active) in experiment [4]. In addition, the results for the inhibition in experiment [2] and in experiment [3] were -3% and 2%, respectively. Also, the result in experiment [5], in experiment [6], in experiment [7] and in experiment [8] was inactive.
Consider `C#CCOc1ccc(N2C(N)=NC(N)=NC2(C)C)cc1`, for which the growth inhibition in experiment [1] is -3%; in experiment [4] it was 94% (active). For the same molecule, the values for the inhibition in experiment [2] and in experiment [3] were 43% and 6%, respectively. For the same molecule, the outcome in experiment [5], in experiment [6], in experiment [7] and in experiment [8] was inactive.
As for `Cc1ccccc1Nc1nc(NCCc2ccccc2)nc2ccccc12`, the growth inhibition in experiment [1] was 18%; in experiment [4] it was 82% (active). In addition, the figures for the inhibition in experiment [2] and in experiment [3] were 32% and -1%, respectively. Further, the outcome in experiment [5], in experiment [6], in experiment [7] and in experiment [8] was inactive.
As to `COCCN1CCC(N(Cc2ccc(-c3ccc(OC(F)(F)F)cc3)cc2)C(=O)Cn2c(CCc3cccc(F)c3F)cc(=O)c3ccccc32)CC1`, the figures for the growth inhibition in experiment [1] and in experiment [4] were 92% (active) and 96% (active), respectively. For the same molecule, the values for the inhibition in experiment [2] and in experiment [3] were 100% (active) and -10%, respectively. Moreover, the result in experiment [5], in experiment [6], in experiment [7] and in experiment [8] was inactive.
Regarding `O=C(/C=C/c1ccc(Cl)c(Cl)c1)NCCCCCCN1CCCN(C(=O)Nc2ccc(Cl)c(Cl)c2)CC1`, the values for the growth inhibition in experiment [1] and in experiment [4] were 8% and 100% (active), respectively. Moreover, the figures for the inhibition in experiment [2] and in experiment [3] were 25% and -1%, respectively. In addition, the outcome in experiment [5], in experiment [6], in experiment [7] and in experiment [8] was inactive.
Consider `CCCc1cc(C(=O)N[C@@H](Cc2ccccc2)[C@H](O)CNC2CCOCC2)c(F)c(N2CCCCS2(=O)=O)c1`, for which the growth inhibition in experiment [1] and in experiment [4] was 97% (active) throughout. Moreover, the inhibition was -6% in experiment [2] and -3% in experiment [3]. The outcome in experiment [5], in experiment [6], in experiment [7] and in experiment [8] was inactive.
`COc1cc2ccccc2cc1CNCCCCCCNCc1cc2ccccc2cc1OC`: the results for the growth inhibition in experiment [1] and in experiment [4] were 24% and 101% (active), respectively. The inhibition in experiment [2] is 98% (active); in experiment [3], 6%. The result in experiment [5], in experiment [6], in experiment [7] and in experiment [8] was inactive.
Consider `CCOc1ccc2c(NN=Cc3ccc(F)cc3)cc(C)nc2c1`, for which the growth inhibition is 99% (active) in experiment [1] and 101% (active) in experiment [4]. In addition, the inhibition was 22% in experiment [2] and -3% in experiment [3]. For the same molecule, the result in experiment [5], in experiment [6], in experiment [7] and in experiment [8] was inactive.
For the molecule `O=C(N[C@H]1CCN(Cc2ccc(OCCN3CCCC3)c(Cl)c2)C1)c1ccc(Cl)c(Cl)c1`, the growth inhibition was 46% in experiment [1] and 101% (active) in experiment [4]. In addition, the figures for the inhibition in experiment [2] and in experiment [3] were 68% (active) and -1%, respectively. In addition, the result in experiment [5], in experiment [6], in experiment [7] and in experiment [8] was inactive.
Turning to `Cc1[nH]c(C)c(-c2ccc(OCCSc3ccncc3)cc2)c(=O)c1Br`, the growth inhibition in experiment [1] and in experiment [4] was 95% (active) throughout. Also, the inhibition in experiment [2] and in experiment [3] was -6% each time. The result in experiment [5], in experiment [6], in experiment [7] and in experiment [8] was inactive.
As for `COC(=O)c1ccc2nc(-c3cc(OC)c(O)c(C(=O)NC4CCN(Cc5ccccc5)CC4)c3)[nH]c2c1`, the results for the growth inhibition in experiment [1] and in experiment [4] were -2% and 85% (active), respectively. Moreover, the figures for the inhibition in experiment [2] and in experiment [3] were 8% and 0%, respectively. Besides, the outcome in experiment [5], in experiment [6], in experiment [7] and in experiment [8] was inactive.
As for `Cc1c(Cn2ncc(N3C[C@@H](C)N[C@@H](C)C3)c(Cl)c2=O)cccc1NC(=O)Nc1ccc(-c2ccccc2)cc1`, the growth inhibition in experiment [1] was 35%; in experiment [4] it was 97% (active). Besides, the inhibition in experiment [2] was 97% (active); in experiment [3], -6%. For the same molecule, the result in experiment [5], in experiment [6], in experiment [7] and in experiment [8] was inactive.
For `COc1ccc(-c2cc(C(=O)N[C@@H](CC3CCCCC3)C(=O)NC3CCCc4ccccc43)ccc2O)cc1` (stereo not given in full), the growth inhibition in experiment [1] is 97% (active); in experiment [4] it was 98% (active). Besides, the inhibition in experiment [2] is 7%; in experiment [3], -1%. In addition, the result in experiment [5], in experiment [6], in experiment [7] and in experiment [8] was inactive.
With `Cc1cc2nc(-c3ccc(/C=C/C(=O)NCCCc4ccccc4)cc3)[nH]c2cc1C`, the growth inhibition was 13% in experiment [1] and 96% (active) in experiment [4]. Moreover, the figures for the inhibition in experiment [2] and in experiment [3] were 15% and -4%, respectively. The result in experiment [5], in experiment [6], in experiment [7] and in experiment [8] was inactive.
